Screening results from PubChem.
Vaccinia mCherry – inhibitors of vaccinia virus infection (mCherry reporter signal); Vaccinia virus mCherry reporter infection, fluorescence; Potency, µM (series often up to 36.5 µM), actives largely listed as inhibitors; 310,000 tested, 0.63% active; AID 720579; calls by dose curve; tested in A549 cells; note: nearly all actives have a fitted effect of over 35% in size
LASV entry inh – inhibitors of Lassa virus binding or cell entry; Lassa virus pseudotype entry inhibition, cell reporter; Potency, µM (top dose mostly 37.9 µM), hits mostly inhibitors; 300,000 tested, 1.2% active; calls by dose curve; tested in HEK293 cells; note: nearly all actives have a fitted effect of over 50% in size
HCV inh – inhibitors of hepatitis C virus infection; Huh7.5.1 HCVcc-Cre infection, luciferase reporter, 44 h; Potency, µM (titrated, usually from 41.8 µM), actives largely listed as inhibitors; 340,000 tested, 3.4% active; active = well fitted inhibition curve with a large enough effect; inconclusive = small, poorly fitted or top-dose-only effect, or another doubt; inactive = no such curve, though single readings can be large or run the other way
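Compounds are dispensed onto cells plated 4 h earlier at 1,000 per well, with HCVcc-Cre virus (about 0.5 moi) added next. Following 44 h of culture, luminescent signal is measured for 15 sec after 15 min with substrate at room temperature.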
Marburg entry inh – Marburg virus entry inhibition | Potency, µM (doses to about 37.8 µM), most hits filed as inhibitors | AID 540276 | Marburg virus pseudotyped entry inhibition, cell reporter | 300,000 tested, 1.8% active; calls by dose curve; tested in HEK293 cells
HCMV inh – human cytomegalovirus inhibition. 410,000 tested, 4.5% active. AID 1259415. activity change, negative = inhibition, % at 57.5 µM. HFF cells, HCMV-luciferase reporter, 72 h; stronger effect = lower value; in the data active = activity change below about -60%; inconclusive = no clear call, values can overlap the other calls; inactive = above about -39%
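Two compound doses tested in HFFs infected with HCMV-luciferase, MOI 1 PFU/cell, 72 h at 37C. Lysate luminescence read with OneGlo; data normalized against buffer-only and 10uM Salinomycin inhibitor controls.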
Vaccinia Venus – inhibitors of vaccinia virus (Venus reporter); Potency, µM (doses to about 36.5 µM), most hits filed as inhibitors; AID 720580; 330,000 tested, 0.46% active; Vaccinia virus Venus reporter expression, fluorescence; calls by dose curve; tested in A549 cells; note: nearly all actives have a fitted effect of over 30% in size
A number is an active result; 0 = inactive; ? = inconclusive; - = no result shown; [ ] = another dose, or the depositor's remark. The list is not random: actives were taken first. Their share in the collection is about 7.8%.

SMILES	Vaccinia mCherry	LASV entry inh	HCV inh	Marburg entry inh	HCMV inh	Vaccinia Venus
O=S(=O)(c1ccccc1Cl)N1CCCC1c1nc(-c2ccc(Cl)cc2)no1 (stereo not drawn)	-	?	10µM	?	-68	-
Cc1csc(NC(=O)CSc2ncnc3c2cnn3-c2ccccc2Cl)n1	?	?	18µM	13µM	-	?
COc1ccccc1-c1nc(CNC(=O)Nc2ccccc2)c(C)o1	0	0	-	-	0	0
COc1ccc(C(O)c2nc3ccccc3n2C)cc1OC (stereo not drawn)	?	0	2.8µM	?	-88	0
Cc1csc(NC(=O)CSc2nnc(-c3ccc(S(=O)(=O)N4CCCC4)cc3)o2)n1	3.2µM	0	0	0	0	4.5µM
CCCC(=O)N1CCN(c2ccc(NC(=O)c3ccc(N4CCCC4)c([N+](=O)[O-])c3)cc2Cl)CC1	0	0	?	?	0	0
CC(C)CCN(Cc1ccco1)C(=O)c1cc2c(Cl)nc3ccccc3c2s1	0	0	-	0	0	0
CCCNC(=O)C1CCC(Cn2c(=O)c3sccc3n(CC(=O)N3CCC(C)CC3)c2=O)CC1 (stereo not drawn)	0	0	-	-	0	0
CCC(COC)NC(=O)c1cnn(-c2ncc3c(n2)-c2ccccc2CCC3)c1C (stereo not drawn)	0	-	-	-	-	0
Cc1ccc(S(=O)(=O)N2CCOCC2)cc1C(=O)Nc1nc(-c2cccnc2)cs1	0	0	0	0	0	0
Cc1nc2ccccc2n1/N=C/c1ccc([N+](=O)[O-])o1	7.94µM	?	10µM	14.6µM	-66.7	11.2µM
CCCCOC(=O)c1ccc(Nc2ncnc3[nH]ncc23)cc1	0	0	-	-	0	0
CCN(Cc1ccccc1)C(=O)CSc1nc(C)cc(C)c1C#N	0	0	10µM	0	?	0
Cc1cc(C(=O)CSc2nc3ccccc3[nH]2)c(C)n1C	-	?	0	?	0	-
Cc1ncc2c(c1CNC(=O)c1ccc3c(c1)OCO3)CCN(C(=O)c1cn3ccccc3n1)C2	0	-	-	-	-	0
Cc1ccc(C(=O)CN2C(=O)c3ccccc3S2(=O)=O)cc1	0	?	0	?	-88	0
Cc1cc(O)c(C(c2ccccc2)N2CCN(c3ccc(F)cc3)CC2)c(=O)n1Cc1ccco1 (stereo not drawn)	0	0	-	-	0	0
COc1ccc(CCNC(=O)CCCCCn2c(=O)[nH]c3cc(OC)c(OC)cc3c2=O)cc1OC	0	0	-	0	0	0
O=C(Nc1nc(-c2cccs2)cs1)c1cccc(S(=O)(=O)N2CCCCC2)c1	?	0	11.2µM	?	0	?
CN(C)CCCCOc1ccccc1-c1ccccc1	-	?	0	13µM	0	-
O=C(CC1(c2cccc(F)c2)CC(=O)N(Cc2cccnc2)C1=O)N1CCCCCCC1 (stereo not drawn)	0	-	-	-	-	0
O=C(Nc1ccc2ccccc2c1)C(c1ccccc1)C1CCCC1 (stereo not drawn)	-	2.6µM	?	?	?	-
Cc1ccc(Cl)cc1NC(=O)CCc1c(C)nc2c3cccnc3nn2c1C	0	0	-	0	0	0
CC(C)=CCCC(C)=CCN1C(=O)[C@@]2(CC(C)=CC[C@@H](C)O2)c2c(Br)cccc21	-	-	-	0	-	-
Cc1ccc(S(=O)(=O)Nc2ncnc3sc(C)c(C)c23)cc1	0	0	0	0	0	0
SMILES	Vaccinia mCherry	LASV entry inh	HCV inh	Marburg entry inh	HCMV inh	Vaccinia Venus
CC(C)CNc1ncnc2nc[nH]c12	0	-	-	-	-	0
NC(=O)c1ccc(N2CCN(S(=O)(=O)c3ccccc3)CC2)c([N+](=O)[O-])c1	0	2µM	2.8µM	0	-90	0
CC(=O)Nc1ccc(NC(=O)c2ccc3c(c2)N(Cc2cccc(Cl)c2)C(=O)c2ccccc2S3=O)cc1 (stereo not drawn)	0	?	-	-	-94.5	0
COc1ccc(Br)cc1CN(C)CC(=O)Nc1c(Cl)cccc1Cl	0	0	0	0	-61	0
C=CC[C@@H](CC(=O)N(CCO)Cc1ccccc1)C(=O)N[C@@H](COC(=O)[C@H](CC=C)CC(=O)OC(C)(C)C)Cc1c[nH]c2ccccc12	?	-	?	-	0	11µM
CCC(C)(C)NC(=O)C(c1ccc(F)cc1)N(Cc1ccccc1)C(=O)c1cnccn1 (stereo not drawn)	0	0	1.4µM	0	?	0
COC(=O)CNC(=O)/C=C/c1cc(Br)ccc1OC	0	0	?	?	0	0
O=C(N/N=C/c1ccc2ncccc2c1)c1ccco1	0	2.5µM	0	1.3µM	0	0
Cc1ccc2nc(Nc3nc(CSc4nnc(C)s4)cc(=O)[nH]3)nc(C)c2c1	0	-	?	0	-80.8	0
COc1ccc([C@@H]2CC=C(C(=O)O)CN2S(=O)(=O)c2ccc(C)cc2)cc1OC	0	-	0	-	-64	0
CCOC(=O)c1ccc(-c2ccc3c(=O)c4ccccc4n(C)c3c2)cc1F	0	-	0	-	-69.3	?
Cc1ccc(Nc2cc(C)c3ccc(O)cc3n2)cc1C	-	-	10µM	-	0	-
COc1ccc(Nc2nc(N)c([N+](=O)[O-])c(N3CCCC3)n2)cc1	-	-	?	-	0	-
Cc1ccccc1CNC(=O)c1nn(-c2ccccc2F)nc1CO	0	0	-	0	0	0
CCc1nn2c(=O)cc(N3CCN(c4cc(C)nc5ccccc45)CC3)nc2s1	-	-	0	-	-	-
COc1ccccc1OCCCCn1c(-c2ccc(Cl)cc2)nc2ccccc2c1=O	0	0	-	0	0	0
Cc1ccccc1-c1nc2c(=O)n(C)c(=O)nc-2n(C)n1	2.82µM	-	-	-	-	0.891µM
CCOC(=O)c1c(NC(=O)CSc2nc3cc(Cl)ccc3s2)sc(C(C)=O)c1C	-	0	0	0	-61	-
CCOc1ccc(-c2nnc3sc(COc4ccc(C)cc4)nn23)cc1	0	8.2µM	0	0	0	0
CN(CC1CCCO1)S(=O)(=O)c1ccc(C(=O)Nc2ccccc2F)cc1 (stereo not drawn)	0	0	0	0	0	0
Cc1nc(NCc2ccccn2)c2ccccc2n1	?	0	10µM	?	-84.2	0
Cn1ncc2c(Nc3ccc(-c4ccccc4)cc3)ncnc21	?	3.66µM	?	2.91µM	?	0
COc1ccc(NC(=O)c2c(NC(=O)c3ccncc3)sc3c2CCC(C(C)(C)C)C3)cc1 (stereo not drawn)	10µM	0	-	0	0	?
CCOCCn1ccc2c(OCC(=O)Nc3cc(OC)ccc3OC)cccc2c1=O	0	?	8.91µM	?	0	0
CCN(CC)S(=O)(=O)c1ccc2c(c1)nc(CCC(=O)Nc1ccc3c(c1)OCO3)n2CC	0	0	0	?	-68	0
Cc1ccccc1CN1C(=O)Nc2ccccc2C(=O)N1C(C)(C)C	0	0	0	?	0	0
Oc1[nH]c2ccccc2c1N=NC(=S)N1CCOCC1	-	-	8.9µM	-	-	-
Cc1cccc(OCCCN2CCCCCC2)c1	0	?	32µM	?	0	0
CC(=O)Nc1ccc(-c2cc(C(=O)O)c3c(-c4ccccc4)[nH]nc3n2)cc1	0	0	-	0	0	0
CC1CCN(S(=O)(=O)c2ccc3c(c2)CCN3)CC1	0	0	-	-	0	0
